PrPC TRFRET: inhibitors of human cell surface prion protein PrPC, primary screen, cell-based, TR-FRET; Major prion protein (Homo sapiens), P04156; TR-FRET read-out; inhibition, % at 13.8 µM; hit rate 0.43% among 370,000; in the data active means inhibition above about 24%; further: 0% = median of the test wells and 100% = reference compound wells
Vc quorum ag: inducers of Vibrio cholerae quorum light production without autoinducers, primary screen, BH1578 luxS cqsA deficient, single point | hit rate 0.16% among 350,000 | AID 588436, 2011 | V. cholerae BH1578 lux reporter, luminescence, 6 h | activation, % at 18.7 µM; in the data active means activation mostly above about 9.7%, no sharp cut-off
Yp Topo-I inh: Yersinia pestis topoisomerase I inhibitors, primary screen, biochemical, cleavage product accumulation, plate reader, single point | DNA topoisomerase I (Yersinia pestis CO92) | AID 504884, 2011 | activity, % at 10 µM | hit rate 0.064% among 360,000 | Y. pestis Topo-I cleavage product accumulation; in the data active means activity above about 50%, passing the limit was not always enough
CCHFV vOTU inh: CCHFV vOTU protease inhibitors, primary screen, biochemical, Pep-AMC substrate, fluorescence; Crimean-Congo hemorrhagic fever virus L polyprotein viral ovarian tumor (vOTU) protease …; inhibition, % at 11.5 µM; hit rate 0.55% among 370,000; AID 651958, 2012; in the data active means inhibition above about 30%; further: 0% = vehicle wells with enzyme and 100% = no enzyme wells
* hit, by the source's call; i = inactive; . = no result given; + = active, no number. Hits are enriched below; roughly 1.1% of the tested compounds scored in any of these assays.

SMILES	PrPC TRFRET	Vc quorum ag	Yp Topo-I inh	CCHFV vOTU inh
Cc1nnc(NC(=O)C2=COCCO2)s1	4	2	13	-2
Cc1cc(C(=O)COC(=O)c2n[nH]c(=O)c3ccccc23)c(C)n1C	8	0	7	7
CNC(=O)c1sc(N2N=C3/C(=C/c4ccccc4)CCCC3C2c2ccccc2)nc1C (stereo not drawn)	.	12*	5	.
COc1cc2c(cc1OC)CN(C(=O)c1cccc(S(=O)(=O)N(C)C)c1)CC2	5	0	-4	-9
CN(C)C(=O)c1c2c(nc3ccccc13)CCCC2	-5	i	3	-8
COC(=O)Cc1[nH]n(-c2nc3ccccc3s2)c(=O)c1C(C)=O	1	+	-6	-7
CCn1c(=O)c2ccccc2n2c(SCC(=O)N3CCCc4ccccc43)nnc12	0	i	-3	-7
O=C(Nc1ccc(Cl)c(Cl)c1)N1CCC(N2CCCCC2)CC1	-2	+	-13	1
COc1cccc(C(CNC(=O)C(c2ccccc2)c2ccccc2)N(C)C)c1 (stereo not drawn)	-9	-1	9	-10
CCOC(=O)C1=C(c2ccccc2)NC(=O)NC1c1ccc(O)c(OCC)c1 (stereo not drawn)	4	0	7	-3
CCn1c(Cc2cccs2)nnc1SCC(=O)Nc1ccc(Cl)cc1C	5	.	.	-1
COc1cccc(NS(=O)(=O)c2ccc3c(c2)CCN3C(C)=O)c1	16	0	4	6
Cc1ccc(OC(=O)CCC(=O)Oc2ccc(C)cc2C)c(C)c1	-7	0	60*	13
CCOC(=O)C1=C(N)N2C(=O)CSC2=C(C(=O)OC)C1	1	60*	0	-2
CC(/C=N/O)Cc1ccc2c(c1)OCO2 (stereo not drawn)	7	-3	4	5
COc1ccc(C(CC(=O)O)NC(=O)c2cc3cc(Br)ccc3oc2=O)cc1OC (stereo not drawn)	-8	2	7	-7
O=C(O)CCNc1cc(N2CCN(C(=O)c3ccco3)CC2)c2noc3c2c1C(=O)c1ccccc1-3	-116	-1	20	54*
Cc1cccc(Cl)c1NC(=O)N1CCCN(c2nc3ccc(Cl)cc3s2)CC1	5	4	12	1
CC1CCCC(NC(=O)c2ccc3c(c2)OCCO3)C1C (stereo not drawn)	-2	i	1	2
COc1cc2cc(CN(Cc3nnnn3Cc3ccco3)C3CCCCC3)c(=O)[nH]c2cc1OC	-4	33*	-10	-5
Cc1ccc(NNC(=O)C(O)(c2cccc(C(F)(F)F)c2)c2cccc(C(F)(F)F)c2)cc1	24	3	-11	23
CCC(=O)N1CCN(c2ccc(NC(=O)c3cc4ccccc4o3)cc2Cl)CC1	32*	0	18	-3
Clc1cccc(CSc2nnc(-c3sccc3-n3cccc3)o2)c1	-2	0	58*	7
Cc1[nH][nH]c(=O)c1C(c1ccc(-c2ccc(Cl)c(Cl)c2)o1)c1c(C)[nH][nH]c1=O	1	i	2	43*
CCn1c(SCC(=O)NC(C)C)nnc1-c1cccs1	2	17*	2	0
SMILES	PrPC TRFRET	Vc quorum ag	Yp Topo-I inh	CCHFV vOTU inh
CCOC(=O)C1(CCOc2ccccc2)CCN(Cc2ccccc2O)CC1	-8	-1	-16	-14
CCCc1cc(=O)oc2c(C)c3occ(C)c3cc12	3	23*	-4	-1
CCOC(=O)c1nn(-c2ccccc2C)c(=O)c2c(N)scc12	-16	i	-6	19
CCN(CC)CCNC(=O)CCc1nn(C)c(=O)c2ccccc12	0	1	-1	-3
O=[N+]([O-])c1ccc(-c2nc(Cl)c3c(n2)CCCC3)o1	-43	30*	-3	18
CCCCc1c(-c2cccc(F)c2)ncn1CCc1ccccc1OC	7	.	.	21
C=C1C(=O)c2sccc2C(c2ccc(OC)c(OC)c2)C1COC(C)=O (stereo not drawn)	96*	-1	-1	7
C=C(C)CSc1nc(N)cc(=O)[nH]1	-1	17*	-2	2
Cc1c(N2C(=O)c3ccc(F)cc3C2=O)c(=O)n(-c2ccccc2)n1C	-2	-2	-6	-1
CCCN1CCCc2cc(CN)ccc21	-2	i	-3	100*
COC(=O)c1c(NC(=O)c2ccccc2)sc(C(=O)c2ccccc2)c1C	8	-1	-6	12
Cc1ccc(NC(=O)COC(=O)CCC2CCCC2)c(Br)c1	-4	-3	70*	11
CC(=O)c1ccc(OCc2cc(C(=O)N3CC[C@@H]4CCCC[C@H]4C3)no2)cc1	-1	i	36	13
COC(=O)C1=C(C)N(Cc2cccc(C(F)(F)F)c2)C(=NCc2ccc(C(F)(F)F)cc2)NC1c1ccc(F)cc1 (stereo not drawn)	-3	.	.	25
Cc1ccc(-n2c(C)cc(=O)cc2C)cc1[N+](=O)[O-]	-13	25*	0	-3
Nc1n[nH]c(C2CCCCC2)n1	-4	i	5	2
CC(C)CNC(=O)C1(C)CCCN1C(=O)c1ccc2ccccc2n1 (stereo not drawn)	-3	5	17	-1
COc1cccc(N2CCN(c3ncnc4c3cnn4-c3ccc(C)cc3C)CC2)c1	34*	0	25	-1
CC1(C(=O)O)CCCN1C(=O)c1cccc2ccccc12 (stereo not drawn)	0	-1	6	3
CN1CCCN=C1COC(=O)C(O)(c1ccccc1)C1CCCCC1 (stereo not drawn)	-3	29*	-3	-3
Cc1ccc(S(=O)(=O)/N=C2\C=C(NS(=O)(=O)c3ccccc3)C(=O)c3ccccc32)c(C)c1	4	-1	4	11
CCCCCCCCCn1ccc(=N)cc1	25*	-1	1	-6
COc1cccc(OC)c1NC(=O)Cc1nn(C)c(=O)c2ccccc12	2	-2	1	0
O=C(Cn1nnc(-c2ccccc2)n1)NNC(=O)c1ccc(Br)cc1	8	0	56*	10
COc1ccc(C(=O)O/N=C(\N)Cc2ccc(Cl)cc2)cc1OC	-2	-3	-3	-1
CC(=O)[C@@H]1[C@@H](C(=O)c2ccccc2)[C@]2(C(=O)Nc3ccccc32)[C@H]2C=Cc3cc(F)ccc3N12	1	i	2	-6
Cc1cc(NC(=O)C(C)SCC(=O)N(C)CC(=O)Nc2ccccc2C(F)(F)F)no1 (stereo not drawn)	8	i	1	-6
CSc1ccccc1OCc1cc(C(=O)NCCCc2ccccc2)no1	0	-1	58*	-3
O=[N+]([O-])c1ccc(N2CCCCCC2)c2nonc12	-46	-1	-2	14

Screens deposited in PubChem BioAssay by several laboratories.
